Sampled rows, rich in hits. Any-hit rate of the full collection: about 2.6%.
GLP1R ag = GLP-1 receptor (human) agonism; AID 624172; P43220; Potency, µM (doses to about 45.6 µM), for inactives: top-dose activation, most hits filed as activators; HEK293 GLP-1R CRE-luciferase, luminescence, 4-6 h; cells express a hypersensitive GLP-1R form; actives 0.007% (n = 380,000); note: % of control where 0% means no effect
Target sequence (P43220 whole entry, looked up): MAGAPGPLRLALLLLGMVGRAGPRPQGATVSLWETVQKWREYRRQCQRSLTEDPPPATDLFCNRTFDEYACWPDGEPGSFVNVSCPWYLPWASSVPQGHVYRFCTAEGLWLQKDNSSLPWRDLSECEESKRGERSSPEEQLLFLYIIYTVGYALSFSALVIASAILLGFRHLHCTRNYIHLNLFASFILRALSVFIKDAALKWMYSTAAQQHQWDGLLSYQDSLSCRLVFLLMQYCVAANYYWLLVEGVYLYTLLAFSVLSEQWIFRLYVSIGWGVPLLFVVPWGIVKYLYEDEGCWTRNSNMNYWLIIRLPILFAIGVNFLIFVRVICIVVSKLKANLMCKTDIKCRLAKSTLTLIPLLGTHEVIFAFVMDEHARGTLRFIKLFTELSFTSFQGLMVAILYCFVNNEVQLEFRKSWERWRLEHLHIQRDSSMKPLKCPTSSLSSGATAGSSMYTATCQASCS
GLP1R inv ag = GLP-1 receptor (human) inverse agonism. AID 624417. HEK293 GLP-1R CRE-luciferase, luminescence, 24 h; GLP-1R form is constitutively active. Potency, µM (doses to about 38.3 µM), inactives show at the highest dose activity change, negative = inhibition, usual class: inhibitors. actives 1.6% (n = 410,000); note: % is set by controls: 0 for no effect and ±100 for the full control effect; nearly all actives have a fitted effect of over 55% in size
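Inverse agonism was detected as reduced cAMP-driven luciferase luminescence after 24 h compound treatment. The cells were HEK293 clones expressing constitutively active human GLP-1R with the reporter. Reporter-only and GPR119 cell lines served as counterscreen controls.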
BRCA1 expr up = BRCA1 expression activation. actives 1.1% (n = 380,000). Potency, µM (top dose mostly 46.1 µM), for the others: top-dose activation, most hits filed as activators. MCF7-BRCA1-FFLuc reporter, luminescence, 48 h; response scale: scaled: vehicle 0%, 10 µM genistein 100%; note: nearly all actives have a fitted effect of over 80% in size
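Compounds are tested at multiple concentrations on MCF7 BRCA1-luciferase reporter cells seeded at 2000 per well; after 48 h, a single luminescence end-point is taken and curves fitted to the normalized data.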
HEK293 tox = cytotoxicity in counter-screen for GLP-1R inverse agonists. actives 0.13% (n = 410,000). HEK293 cAMP-luciferase reporter cells, luminescence, 24 h. Potency, µM (doses to about 38.3 µM), for inactives: at the highest dose activity change, negative = inhibition, actives largely listed as inhibitors;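 note: loss of luciferase light is scored as toxicity; % is set by controls: 0 for no effect and ±100 for the full control effect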
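Quantitative HTS format, 1536 wells, 200 cells/uL seeded. Compounds: 23 nL, 24 h, 37 °C. Detection: luciferase reagent, luminescence at 12 min RT; decreased signal taken as cytotoxic.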
* hit, by the source's call; ? = inconclusive; . = not tested or not shown; ! = a repeat was not active. Calls come from the whole dose curve; as a rule, active = well fitted curve in the direction sought with a large enough effect; inconclusive = small, poorly fitted or top-dose-only effect, or another doubt; inactive = no such curve, though single readings can be large; an effect the other way counts as inactive or inconclusive. Potency is the fitted concentration of half-maximal effect.

SMILES	GLP1R ag	GLP1R inv ag	BRCA1 expr up	HEK293 tox
CCN(CC)S(=O)(=O)c1cccc(NC(=O)CCNC(=O)NC23CC4CC(CC(C4)C2)C3)c1	3%	10µM*	-83%	11%
O=C(NNC(=O)c1ccccc1Cl)c1ccncc1	-24%	11%	13%	64%
C=Cc1ccc(CN2C(=O)N(c3ccc(CC)cc3)S(=O)(=O)c3ccccc32)cc1	0%	?	4%	3%
O=C(NC1CC1)c1ccc2nc(-c3ccco3)c(-c3ccco3)nc2c1	.	.	-8%	.
COc1ccc(NS(=O)(=O)c2cc(C)ccc2OC)cc1OC	-1%	5%	0%	-11%
COC(=O)c1ccccc1NC(=O)c1cnn2c1NC(=C1CC1)C=C2C(F)F	.	.	-24%	.
CCCCN(C(=O)Cc1cccs1)c1nnc(-c2cccnc2)s1	20%	32%	3.2µM*	9%
O=[N+]([O-])c1ccc(N/N=C/c2ccccc2)c(F)c1	-9%	?	8.9µM*	24%
CC(C)Cn1c(-c2cccs2)nc2nc3ccccc3nc21	8%	4µM*	-29%	148%
C=C(C1=CCN(S(=O)(=O)C(C)(C)C)[C@@H]1CCO)c1ccccc1	-1%	7.9µM*	-7%	2%
CN(CC(=O)Nc1cccc(F)c1)CC(=O)Nc1cccc(S(=O)(=O)N2CCCCC2)c1	-1%	7.9µM*	-47%	-24%
CCOC(=O)CSc1ncnc2c1cnn2-c1ccccc1	0%	0%	1%	-4%
Cc1ccc(C)c(N2N=C(C(=O)Nc3ccc(N4CCOCC4)cc3)CCC2=O)c1	7%	-28%	?	-7%
O=C(C[n+]1cccc(Cl)c1)c1ccc(F)cc1	.	.	0%	.
CCCCNC(=O)c1sc2nc(C)cc(COC)c2c1-n1cccc1	-6%	8.9µM*	-9%	-19%
COc1ccc(NC(=O)Cn2cnc3ccc(S(=O)(=O)N4CCC(C)CC4)cc3c2=O)cc1Cl	0%	16%	-4%	0%
COc1ccc(Cl)cc1C(=O)NC1=NCCS1	11%	8%	16%	17%
O=C(NC1CCCCC1)N1CCN(C(c2ccccc2)c2ccccc2)CC1	4%	4µM*	-33%	18%
O=[N+]([O-])c1ccc2c(c1)C(N1CCN(CCO)CC1)Cc1ccc(F)cc1S2 (stereo not drawn)	13%	?	3%	-12%
CCN(CC)C(=O)N1c2ccccc2C=Cc2ccccc21	1%	5.6µM*	52%	-6%
N[C@H]1CN(c2c(F)cc3c(=O)c(C(=O)O)cn(C4C[C@@H]4F)c3c2Cl)CC12CC2 (stereo partly drawn)	-4%	.	.	.
COc1ccc(NC(=S)N2CCCN(Cc3cccc(Cl)c3)C2)cc1	13%	8.9µM*	-21%	-6%
O=C(/C=C/c1ccccc1Cl)Nc1cccc(S(=O)(=O)NC2=NCCCCC2)c1	9%	10µM*	-22%	-5%
c1ccc2oc(C3=NNC(=NC4CC4)SC3)cc2c1	11%	8.9µM*	-27%	?
COCc1cc(O)c(O)c(O)c1-c1c(COC)cc(O)c(O)c1O	.	.	-15%	.
SMILES	GLP1R ag	GLP1R inv ag	BRCA1 expr up	HEK293 tox
COc1ccc(NC(=O)C2C3C=CC4(O3)C2C(=O)N(CCN2CCCCC2C)C4C(=O)NC2CCCCC2)cc1 (stereo not drawn)	8%	-16%	-1%	?
NC(=O)C1(N2CCCCC2)CCN(C(=O)Nc2ccc(F)cc2)CC1	.	4%	.	-8%
CCN(CC)C(=O)c1sc2c(c1C)c(=O)n(CCc1ccccc1)c(=O)n2Cc1cccc(Cl)c1	.	?	.	1%
Cc1ccc(CNC(=O)c2cc3sccc3n2Cc2ccc(F)cc2)cc1	-7%	-11%	13%	3%
CCC1CN(C(=O)NCc2ccc(F)cc2)c2cc(Cl)ccc2O1 (stereo not drawn)	5%	10µM*	-25%	2%
OCCN1CCN(c2ncnc3c2c(-c2ccccc2)cn3-c2ccc(Br)cc2)CC1	14%	10µM*	-46%	?
O=C(c1cnn2c1NC(c1ccco1)CC2C(F)(F)F)N1CCN(c2cccc(Cl)c2)CC1 (stereo not drawn)	-11%	2.2µM*	-82%	?
CC(I)CCC(C)[n+]1cccc(I)c1 (stereo not drawn)	.	.	1%	.
O=C(Nc1ccccc1)N1CCc2c([nH]c3ccccc23)C1C(F)(F)F (stereo not drawn)	2%	2.8µM*	-38%	8%
Cc1ccc(NC(=S)NC(=O)c2cccs2)cc1F	12%	?	3.5µM*	?
N#CC1(c2ccccc2)CCN(S(=O)(=O)c2ccc(OC(F)(F)F)cc2)CC1	-1%	10µM*	-38%	-3%
C(=C\c1ccccc1)/CSc1nnc(-c2ccccn2)n1Cc1ccco1	15%	4µM*	-68%	?
O=C(COc1ccc(Br)cc1CO)Nc1ccc(S(=O)(=O)N2CCCCC2)cc1	-3%	10µM*	-14%	-1%
O=C(NC1CCCCC1)c1ccc(-c2ccccc2)cc1	14%	10%	2.2µM*	-3%
Cc1cccc(NC(=O)c2sc3nc(N)c(C#N)cc3c2N)c1	10%	39%	3.2µM*	16%
COc1ccc(C(=O)C2CCCN(Cc3ccc4nonc4c3)C2)c(OC)c1 (stereo not drawn)	5%	10µM*	-14%	1%
Nn1c(SCc2ccccc2F)nnc1-c1cccnc1	3%	2%	8.9µM*	2%
c1ccc(-n2nnc3ccccc32)cc1	-3%	-3%	20%	-6%
O=C(COc1ccccc1C(=O)Nc1ccccc1)NC1CCCCC1	.	.	0%	.
O=C(NCCc1csc(-c2ccc(C(F)(F)F)cc2)n1)c1ccc(F)c(F)c1	-2%	10µM*	-65%	-12%
Cn1cc([N+](=O)[O-])c(C(=O)Nc2ccc(-c3nc4ccccc4[nH]3)cc2)n1	8%	6%	7.9µM*	8%
Clc1cccc(CNc2ccn3nc(-c4cccc(Cl)c4)cc3n2)c1	-4%	?	72%	-3%
Cc1cc(C)cc(OC(=O)CCN2C(=O)c3ccccc3C2=O)c1	11%	8%	4%	1%
O=C(c1ccc2c(c1)N(Cc1ccccc1)C(=O)c1ccccc1S2(=O)=O)N1CCN(c2ccccc2)CC1	.	12%	.	1%
CCOc1ccc(NC(=O)C2C3CCC4C(CCC32)C4(Cl)Cl)cc1 (stereo not drawn)	-4%	7.1µM*	48%	-23%
CC1=C(c2ccc(C(C)C)cc2)S(=O)(=O)NC1=NCc1ccccc1C	.	-12%	.	-6%
Cc1ccc(C(=O)N/N=C\c2ccccc2[N+](=O)[O-])cn1	3%	14%	4.5µM*	-1%

Screening results: PubChem BioAssay, National Center for Advancing Translational Sciences (NCATS)
